High-throughput results deposited in PubChem BioAssay by National Center for Advancing Translational Sciences (NCATS).
The list is not random: actives were taken first. Their share in the collection is about 3.6%.
CRE-bla Fsk = modulators of forskolin-stimulated CRE signaling in CHO cells | CHO CRE-bla reporter (cAMP response element driving beta-lactamase), forskolin EC10, beta-lactamase ratio | Potency, µM (doses to about 38.2 µM), usual class: activators | 2.5% of 71,000 active | AID 662; active = well fitted activation curve with a large enough effect in the signal ratio, with a control signal flat, not every such curve was filed as active; inconclusive = small, poorly fitted or top-dose-only effect, or effect the other way, or a change in a side signal; the % refers to the signal ratio
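Using CellSensor CRE-bla CHO cells in Opti-MEM with 0.5% dialyzed FBS, compounds were titrated with EC10 NKH 477 for 3 h at 37 °C. CCF4 ratio (460/530 nm) gave %Activity; AC50 derived.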
TSHR agonist = activates the human thyroid stimulating hormone receptor; HEK293-CNG-TSHR cells (CNG channel as cAMP sensor), membrane potential dye, cAMP; AID 926; Potency, µM (top dose mostly 57.1 µM), most hits filed as activators; 0.48% of 73,000 active; active = well fitted activation curve with a large enough effect in the main read-out, with a control signal flat, not every such curve was filed as active; inconclusive = small, poorly fitted or top-dose-only effect, or a change in a side signal; inactive = no such curve, though single readings can be large or run the other way; reference of the percent scale not stated here;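 note: the control signal comes from parental cells without the receptor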
Target sequence (P16473 whole entry, looked up): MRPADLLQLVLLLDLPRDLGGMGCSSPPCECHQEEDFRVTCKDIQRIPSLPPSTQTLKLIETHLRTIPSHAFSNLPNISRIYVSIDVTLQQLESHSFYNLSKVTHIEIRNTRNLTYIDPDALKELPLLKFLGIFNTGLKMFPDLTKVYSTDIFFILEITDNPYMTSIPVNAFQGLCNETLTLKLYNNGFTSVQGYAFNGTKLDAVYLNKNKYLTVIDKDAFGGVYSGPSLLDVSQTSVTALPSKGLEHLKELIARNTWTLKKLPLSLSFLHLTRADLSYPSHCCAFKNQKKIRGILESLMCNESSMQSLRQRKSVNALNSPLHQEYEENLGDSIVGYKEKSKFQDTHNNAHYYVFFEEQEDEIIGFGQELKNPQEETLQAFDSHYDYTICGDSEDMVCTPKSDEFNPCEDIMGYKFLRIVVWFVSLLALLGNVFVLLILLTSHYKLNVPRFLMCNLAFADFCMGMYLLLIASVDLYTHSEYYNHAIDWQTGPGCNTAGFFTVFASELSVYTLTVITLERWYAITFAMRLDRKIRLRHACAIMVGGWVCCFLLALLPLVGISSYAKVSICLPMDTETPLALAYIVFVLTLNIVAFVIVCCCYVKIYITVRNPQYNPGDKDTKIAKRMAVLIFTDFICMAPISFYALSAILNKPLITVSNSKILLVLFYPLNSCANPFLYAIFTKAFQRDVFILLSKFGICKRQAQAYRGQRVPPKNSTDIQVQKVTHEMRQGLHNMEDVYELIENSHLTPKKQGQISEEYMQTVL
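cAMP rise detected as CNG-channel membrane depolarization by fluorescent dye (emission 590 nm), 30 min after compound, following 60 min dye loading containing 100 uM RO 20-1724 at room temperature. Cells: TSHR/CNG HEK 293, with parental CNG HEK 293 as control.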
HEK293 cAMP ctrl = raises cAMP in parental HEK293 cells, TSHR agonist counter-screen; parental HEK293 CNG cAMP sensor, membrane potential fluorescence; Potency, µM (doses to about 57.1 µM), actives largely listed as activators; 2.5% of 73,000 active; AID 938; note: nearly all actives have a fitted effect of over 55% in size
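Parental HEK 293 cells stably expressing a modified CNG channel (no TSHR) report cAMP rise as membrane depolarization. Membrane potential dye with 100 uM RO 20-1724 was loaded for 60 min at room temperature, then compound added for 30 min; fluorescence read at 590 nm.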
IkB sig inh = suppresses IkB signaling in ABC-DLBCL reporter cells; 0.04% of 110,000 active; ABC-DLBCL IkBa-CBG/CBR dual luciferase ratio, 4 h; response scale: scaled: untreated 0%, proteasome inhibitor 100%; Potency, µM (top dose mostly 57.1 µM); active = well fitted curve in the direction sought with a large enough effect in the signal ratio, not every such curve was filed as active; inconclusive = small, poorly fitted or top-dose-only effect, or a change in a side signal; the % refers to the signal ratio;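 note: the direction sought is a rising ratio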
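In this assay, an IκBα–CBG68 fusion accumulates when IKK-driven degradation is blocked; native CBR normalizes for cell number. OCI-Ly3 cells were treated 4 h with compound and doxycycline, then green and red light read after Chroma-Glo addition.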
ERK AVP inh = inhibitors of vasopressin-stimulated ERK signaling pathway | 0.99% of 72,000 active | HEK293-V1b, vasopressin-stimulated pERK AlphaScreen | Potency, µM (titrated, usually from 57.5 µM), actives largely listed as inhibitors | AID 995; note: nearly all actives have a fitted effect of over 55% in size
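HEK293 cells stably expressing V1b receptor, preincubated 30 min at 37 °C with compound, then stimulated 5 min with 25 nM vasopressin. Phospho-ERK by AlphaScreen SureFire after 5 h RT; normalized to DMSO and vasopressin; AC50 by Hill fit.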
Numbers stand for hits; 0 = inactive; ? = inconclusive; - = no result shown; [ ] = remark or other dose. Unless noted, calls come from the whole dose curve; as a rule, active = well fitted curve in the direction sought with a large enough effect; inconclusive = small, poorly fitted or top-dose-only effect, or another doubt; inactive = no such curve, though single readings can be large; an effect the other way counts as inactive or inconclusive.

SMILES	CRE-bla Fsk	TSHR agonist	HEK293 cAMP ctrl	IkB sig inh	ERK AVP inh
Nc1ccn([C@@H]2O[C@H](CO)[C@@H](OP(=O)(O)O)[C@H]2O)c(=O)n1	-	-	-	-	0
CCn1cc(C2=NOC(C(=O)Nc3c(C)nn(Cc4ccc(F)cc4)c3C)C2)c(C)n1 (stereo unspecified)	0	?	?	0	0
Cc1nn(CC(=O)Nc2ccccn2)c(=O)c2ccccc12	0	-	0	0	0
CCC(=O)N1CCCc2cc(S(=O)(=O)N3CCN(c4ccccc4F)CC3)ccc21	?	?	25µM	?	0
COc1ccc2nc(SCC(=O)N(C)C3CCCCC3)c(C#N)cc2c1	?	?	25µM	?	0
CCN1C(=O)c2cccc3c(NC(=O)c4ccc5c(c4)OCCO5)ccc1c23	2.5µM	-	0	0	0
COc1ncc2nc(-c3cn(C)c4ccccc34)c(=O)n(CCC#N)c2n1	0	0	0	0[11.4 µM]	0
O=C(CSc1nnnn1Cc1ccccc1)Nc1ccc2c(c1)OCCO2	0	3.2µM	0	0	0
Cc1cc(C(=O)OCC(=O)NCc2ccco2)c(C)n1-c1ccc(F)cc1	?	?	16µM	?	0
N#Cc1cc2ccccc2nc1SCC(=O)Nc1ccc(S(=O)(=O)N2CCCC2)cc1	0	?	?	0	0
O=C(Nc1ccc2nn(-c3ccc(F)cc3)nc2c1)c1cccc2c(Cl)cccc12	-	-	-	0	-
COc1ccc(N2CCN(CCCNC(=O)C3COc4ccccc4C3)CC2)cc1 (stereo unspecified)	-	-	-	0	-
COc1ccc(-c2cc(=O)c3ccccc3o2)cc1	-	-	-	-	0
Cc1ccc(-n2nnc3c(=O)n(CC(=O)OCc4ccccc4)cnc32)cc1	0	?	25.1µM	0	-
COCCNC(=O)CN(c1cccc(OC)c1)S(=O)(=O)c1ccc(C)cc1	0	0	0	0	0
Cc1ccccc1OCc1nc2ccccc2c(=O)n1/N=C/c1ccco1	0	?	15.8µM	?	0
OC1CCN(c2c3c(nc4cc(-c5cccc(F)c5)nn24)CCCC3)CC1	3.2µM	0	0	?	0
CCOc1ccc2[nH]c(=O)c(C(c3nnnn3Cc3ccco3)N3CCC(C)CC3)cc2c1 (stereo unspecified)	0	?	32µM	?	0
O=c1c2ccccc2nc(-c2ccco2)n1/N=C/c1ccco1	10µM	0	0	0	0
Cc1cccc2cc3c(NC(=O)CC(C)C)nn(C)c3nc12	10µM	0	0	0	0
COc1ccc2nc(SCC(N)=O)[nH]c2c1	?	0	0	0	0
COc1ccc2nc(SCC(=O)Nc3ccc(S(=O)(=O)N4CCCC4)cc3)c(C#N)cc2c1	0	?	3.2µM	0	0
COc1ccc(-n2c(=O)c(-c3cc(F)cc(F)c3)nc3cnc(N4CCNCC4)nc32)cc1	?	0	0[0.457 µM]	0[11.4 µM]	0
O=C(NCC(c1ccc(F)cc1)N1CCOCC1)c1ccc(Br)o1 (stereo unspecified)	0	?	25µM	0	0
COc1ccc(CNC(=O)CCC2N=C3c4ccccc4N=C(SCc4ccccc4F)N3C2=O)cc1 (stereo unspecified)	-	-	-	0	-
SMILES	CRE-bla Fsk	TSHR agonist	HEK293 cAMP ctrl	IkB sig inh	ERK AVP inh
Cn1c(=O)[nH]c(=O)c2c1nc(CN1CCN(c3ccc(F)cc3)CC1)n2CCc1ccccc1	0	?	?	0	0
COC(=O)c1cc2occc2n1CC(=O)Nc1ccc(C)cc1C	0	?	?	0	0
Cc1nnc(C)n1/N=C/c1cccc(Oc2ccccc2)c1	0	0	0	0	0
CC(=O)c1ccc(Oc2ncnc3c2oc2ccccc23)cc1	-	-	-	0	-
COc1ccc(-c2csc(N3CCC(C(N)=O)(N4CCCCC4)CC3)n2)cc1	?	0	0	0	25µM
CCCCCCn1c(N2CCN(c3cccc(Cl)c3)CC2)nc2c1c(=O)[nH]c(=O)n2C	?	?	?	0	0
CN(C)c1nc(N)nc(CSc2nc3cc(Cl)ccc3o2)n1	2.51µM	0	0	0	0
O=C(c1cc(-c2ccc(O)cc2)on1)N1CCc2ccccc2C1	?	?	20µM	?	32µM
OC(COc1ccc(Br)cc1)CN1CCOCC1 (stereo unspecified)	0	?	?	0	0
C=CCOC(=O)c1[nH]c2c(c1C)C(=O)CC(c1cc(OC)c(OC)c(OC)c1)C2 (stereo unspecified)	0	?	?	?	?
COC(=O)c1c(NC(=O)c2nc3ccccc3s2)sc2c1CCN(C(C)=O)C2	3.2µM	0	0	?	-
COc1ccc(C2C3=C(CC(c4ccco4)CC3=O)Nc3ccccc3N2C(C)=O)cc1 (stereo unspecified)	0	0	0	0	0
O=C(C1CC1)N1CCc2cc(S(=O)(=O)NCC3COc4ccccc4O3)ccc21 (stereo unspecified)	?	?	?	?	0
CCOC(=O)N1CCN(Cc2cn3ccccc3n2)CC1	0	0	0	0	0
CCOC(=O)CCC(NC(=O)c1ccc(NCN2C(=O)c3ccccc3C2=O)cc1)C(=O)OCC (stereo unspecified)	0	?	0.79µM	0	0
c1ccc(N(c2ccccc2)c2nc(-n3ccnc3)nc(-n3ccnc3)n2)cc1	0	?	25µM	?	0
C=CCn1c(=O)c2ccccc2n2c(SCc3nc(N)nc(Nc4ccccc4C)n3)nnc12	7.9µM	0[11.4 µM]	0	0	0
CCn1nc(C(=O)OCc2c(C)noc2C)c2ccccc2c1=O	10µM	0[11.4 µM]	0	0	0
COc1cc(-c2nn3c(Cc4ccccc4)nnc3s2)cc(OC)c1OC	0.79µM	-	0	0	0
COc1ccc2nc(S(=O)Cc3ncc(C)c(OC)c3C)[nH]c2c1 (stereo unspecified)	5µM	0	0	0	0
COCCn1c(=O)c(-c2cc(F)cc(F)c2)nc2cnc(N(C)C)nc21	10µM	0	0	0[11.4 µM]	0
COc1ccccc1CCn1c(=O)c(-c2ccccc2)nc2cncnc21	?	?	4µM	0[11.4 µM]	0
Cn1c(=O)n(C)c2cc(NC(=O)c3cc4ccccc4o3)ccc21	10µM	0	0	?	0
COC(=O)c1oc2ccc(Br)cc2c1-n1cccc1	?	?	32µM	0	0
CCc1cccc(C)c1NC(=O)CSc1nnc(CC)n2c1cc1occc12	-	-	-	0	-
CCN1C(=O)/C(=C2/SC(C)=C(C)N2CC)SC1=S	0	0	0	0	0
N#Cc1nc(Cc2ccccc2)oc1N1CCN(c2ccccc2)CC1	0	?	?	0	25µM
CCOC(=O)c1oc2ccccc2c1NC(=O)COC	?	0	0	0	0
COc1cc(OC)cc(-c2cc3nc4c(c(N5CCN(c6ncccn6)CC5)n3n2)CCCC4)c1	3.2µM	0	0	0	0
O=S(=O)(Nc1cccc2cn[nH]c12)c1ccc(F)cc1	0	0	0	0	0
